The values that follow come from PubChem BioAssay AID1345085 (National Center for Advancing Translational Sciences (NCATS), 2018).

The structures appear in SMILES notation. Inconclusive results are not listed. A number with no mark means an inactive call. Active and inactive are the calls of the source. The call rests on the fitted dose curve; in most records, active means well fitted cell-killing curve with a large enough effect; inconclusive means small, poorly fitted or top-dose-only effect, or effect the other way; inactive means no such curve, though single readings can be large or run the other way. *1 amine or outer side, *2 acyl side, *3 side chain or, on linkers, in order; H or OH if unused. Where a SMILES comes first, the peptide text is derived from it. Bridges are numbered along the chain shown (N, C = ends). Roman numbers before positions name the chains, in order. [ ]: non-standard residue; d: D form. Actinocin(9to1) = Cc1c2oc3c(C)ccc(C(=O)[*:1])c3nc-2c(C(=O)[*:2])c(N)c1=O; NMeV = CN[C@H](C(=O)O)C(C)C; Sar = CNCC(=O)O
On the % scale 0 is the no-effect control and ±100 the full control effect; potency means the concentration at half of the fitted maximal effect.

The experiment concerns PA-1. The experiment can be described thus: Confirmatory qHTS for gynecologic anti-cancer compounds from libraries of approved drugs and bioactive compounds. Further: nearly all actives have a fitted effect of over 55% in size. Particulars: gynecologic cancer cell panel viability, ATPlite luminescence, 48 h; series mostly up to 57.6 µM; activity change, negative = viability loss: at the top concentration. A digest of the protocol:
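1,000 cells/well; 16 h pre-incubation 37 C, 5% CO2; pin-transferred cpd in DMSO, 11 conc (1:3), 57.5 uM–0.977 nM; 48 h; ATPlite, 15 min RT; luminescence → IC50.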
(In qHTS, concentration-response curves come from the screen itself.)
In the case of `CC(C)Nc1cc(-c2c[nH]c(C(=O)N[C@H](CO)c3cccc(Cl)c3)c2)c(Cl)cn1`, the Potency is 6110 nM (active). `CN(C)CC/C=C1\c2ccccc2COc2ccccc21`: the “activity change, negative = viability loss” value was 6.3%. For `Cc1ccc(C(N)=O)cc1Nc1nccc(-c2cn(C(C)C)c3cnccc23)n1`, the Potency is 1370 nM (active).

Take `C[C@]12CCC(=O)C=C1CC[C@@H]1[C@@H]2[C@@H](O)C[C@@]2(C)[C@H]1CC[C@]2(O)C(=O)CO`: the Potency is 21700 nM (active).

As for `COc1ccc2c(c1)c(CC(=O)O)c(C)n2C(=O)c1ccc(Cl)cc1`, the Potency is 27300 nM (active). As to `Cn1cc(-c2ccc3ncc(Cc4ccc5ncccc5c4)n3n2)cn1`, the “activity change, negative = viability loss” value is 6.59%.

`Cc1c2oc3c(C)ccc(C(=O)N[C@@H]4C(=O)N[C@H](C(C)C)C(=O)N5CCC[C@H]5C(=O)N(C)CC(=O)N(C)[C@@H](C(C)C)C(=O)O[C@@H]4C)c3nc-2c(C(=O)N[C@@H]2C(=O)N[C@H](C(C)C)C(=O)N3CCC[C@H]3C(=O)N(C)CC(=O)N(C)[C@@H](C(C)C)C(=O)O[C@@H]2C)c(N)c1=O` (I: T[dV]P[Sar][NMeV] / II: T[dV]P[Sar][NMeV]; ester I:1-I:C, II:1-II:C; linker I:N-II:N via Actinocin(9to1)): the Potency was 96.8 nM (active). Still for that read-out and setting: next, `O=C(O)c1ccc(Nc2ncc3c(n2)-c2ccc(Cl)cc2C(c2c(F)cccc2F)=NC3)cc1`: 968 nM (active).

`CCN1CCN(Cc2ccc(-c3cc4c(NC(C)c5ccccc5)ncnc4[nH]3)cc2)CC1` (stereo not given): the Potency is 24300 nM (active). Same read-out and setting: under `COc1cc(Nc2ncc3c(n2)-c2ccc(Cl)cc2C(c2c(F)cccc2OC)=NC3)ccc1C(=O)O` stands 193 nM (active); under `Cc1[nH]c2ccccc2c1CCNCc1ccc(/C=C/C(=O)NO)cc1`, 122 nM (active).

Turning to `CC(=O)c1cnc2ccc(-c3cc(Cl)c(O)c(Cl)c3)nc2c1NC1CCC(CN(C)C)CC1` (stereo not given), the Potency is 222 nM (active). In the case of `Cc1c(NC(=O)OCC2COCCN2)cn2ncnc(Nc3ccc4c(cnn4Cc4cccc(F)c4)c3)c12` (stereo not given), the Potency is 27300 nM (active). The same measure, in the same setting: next, `CCC1C(=O)N(C)c2cnc(Nc3ccc(C(=O)NC4CCC(N5CCN(CC6CC6)CC5)CC4)cc3OC)nc2N1C(C)C` (stereo not given): 76.9 nM (active). The same measure, in the same setting: under `Nc1ccc(-c2ccc3ncc4ccc(=O)n(-c5cccc(C(F)(F)F)c5)c4c3c2)cn1` stands 863 nM (active); under `C=CC(=O)Nc1cc2c(Nc3ccc(F)c(Cl)c3)ncnc2cc1OCCCN1CCOCC1`, 30600 nM (active). The same measure, in the same setting: next, `CC[C@]1(O)C[C@H]2CN(CCc3c([nH]c4ccccc34)[C@@](C(=O)OC)(c3cc4c(cc3OC)N(C=O)[C@H]3[C@@](O)(C(=O)OC)[C@H](OC(C)=O)[C@]5(CC)C=CCN6CC[C@]43[C@@H]65)C2)C1`: 172 nM (active); `COc1ccc2cc3[n+](cc2c1OC)CCc1cc2c(cc1-3)OCO2`: 968 nM (active).

Take `Nc1ccn([C@@H]2O[C@H](CO)[C@@H](O)C2(F)F)c(=O)n1`: the Potency was 61.1 nM (active). On the same count and under the same terms, under `CCN(CC)CCNC(=O)c1c(C)[nH]c(/C=C2\C(=O)Nc3ccc(F)cc32)c1C` stands 8910 nM (active). On the same count and under the same terms, next, `O=C1Cc2cc(CCN3CCN(c4nsc5ccccc45)CC3)c(Cl)cc2N1`: 24300 nM (active).

`O=C(c1ccc(/C=C/c2n[nH]c3ccccc23)cc1)N1CCNCC1`: the Potency was 6110 nM (active). Same read-out and setting: under `CC[C@H](CC#N)OC(=O)N[C@@H](C)c1cccc(NC(=O)Nc2ccc(-c3cnco3)c(OC)c2)c1` stands 217 nM (active); under `OC[C@H]1O[C@@H](n2cnc3c(=S)nc[nH]c32)[C@H](O)[C@@H]1O`, 2730 nM (active); under `CCCS(=O)c1ccc2nc(NC(=O)OC)[nH]c2c1` (stereo not given), 34300 nM (active). For `CN1C2CCC1CC(OC(=O)[C@H](CO)c1ccccc1)C2` (stereo not given in full), the “activity change, negative = viability loss” value was -5.44%. Turning to `COc1cc(C(=O)N2CCC(N3CCN(C)CC3)CC2)ccc1Nc1ncc2c(n1)N(C)c1ccccc1C(=O)N2C`, the Potency is 9680 nM (active). Same read-out and setting: under `CN(C)C/C=C/C(=O)Nc1cc2c(Nc3ccc(F)c(Cl)c3)ncnc2cc1OC1CCOC1` (stereo not given) stands 9680 nM (active); under `CC[C@]1(O)C[C@@H]2CN(CCc3c([nH]c4ccccc34)[C@@](C(=O)OC)(c3cc4c(cc3OC)N(C)[C@H]3[C@@](O)(C(=O)OC)[C@H](OC(C)=O)[C@]5(CC)C=CCN6CC[C@]43[C@@H]65)C2)C1`, 109 nM (active); under `CC1=C(CO)C(=O)O[C@@H]([C@@H](C)[C@H]2CC[C@H]3[C@@H]4C[C@H]5O[C@]56[C@@H](O)C=CC(=O)[C@]6(C)[C@H]4CC[C@]23C)C1`, 1680 nM (active).
